CF NFkB block: cystic fibrosis NF-kB activation inhibition; KKLEB NF-kB-GFP reporter, PAF-induced, GFP fluorescence overnight; inhibition, % at 5 µM; hit rate 0.86% among 360,000;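 active = at least 50% inhibition at 5 µM, scaled per plate between neutral and stimulator controls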;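 note: PAF is a Pseudomonas aeruginosa culture filtrate used as stimulus; plate controls were PAF-stimulated DMSO wells for no effect and unstimulated DMSO wells for full effect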
KKLEB cytotox: counter-screen for CF NF-kB inhibitors: cytotoxicity; activity change (cytotoxicity), % at 5 µM; hit rate 0.36% among 360,000; KKLEB CF airway cells viability, ATPlite luminescence, overnight; hits give low values; cells stimulated with P. aeruginosa culture filtrate;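 active = corrected activity change at or below -50% at 5 µM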
LGR2 inh: Drosophila LGR2 receptor signaling inhibition. HEK293 LGR2, CRE-luciferase, bursicon-stimulated, 4 h. inhibition, % at 9.99 µM. hit rate 0.35% among 380,000. AID 720647;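 active = drop in luminescence signal, shown as inhibition above about 50% in the replicate tests, limit read from the data, passing the limit was not always enough; inconclusive = probably only some replicates passing the limit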;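 note: agonist challenge used bursicon conditioned medium at about half maximal strength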
EWS-Fli block: blocks EWS/Fli oncoprotein-driven transcription; A673 NR0B1-luciferase reporter, viability-normalised; inhibition, % at 12.6 µM; AID 651661; hit rate 0.67% among 350,000;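 active = mean inhibition of at least 50% after viability correction, with every replicate also passing that limit; inconclusive = mean reaches 50% but only one of two replicates passes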;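 note: firefly luciferase signal divided by Alamar Blue viability fluorescence both relative to DMSO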
TWEAK Fn14 block: blocks TWEAK-Fn14 interaction in a reporter cell assay; TWEAK-stimulated Fn14 reporter cells, luciferase luminescence, 8 h; inhibition, % at 10 µM; hit rate 2% among 360,000; in the data active = inhibition above about 50%
TROY NFkB inh: blocks TROY-dependent signaling in reporter cells; inhibition, % at 10 µM; Q293 LMP1-TROYcd NF-kB luciferase reporter, 4 h; hit rate 0.98% among 360,000;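 active = compounds whose plate-normalised and pattern-corrected inhibition of the luciferase reporter signal at the single screening dose is 50% or more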
CF NFkB conf: CF NF-kB inhibition confirmation, single concentration. shares compounds with CF NFkB block. KKLEB CF airway cells, PAF-induced NF-kB-GFP fluorescence, overnight. inhibition, % at 5 µM. hit rate 64% among 1,300; in the data active = inhibition above about 40%;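 note: stimulus PAF is a Pseudomonas aeruginosa filtrate and not platelet activating factor; plate controls were DMSO wells with stimulus for no effect and unstimulated DMSO wells for full effect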
Active calls of the source: *; ! = not active in a repeat. In the library only some 2.6% were active in any assay of this set; here they are far more common.

Screening Cc1noc(C)c1S(=O)(=O)Nc1ccc2c(c1)C(=O)N([C@@H](C)CO)C[C@@H](C)[C@H](CN(C)C(=O)c1ccncc1)OCCCC[C@H](C)O2 returned LGR2 inh 9.8 and EWS-Fli block -7.5.
`COc1ccc(-n2c(C)c(C(C)=O)c3cc(O)ccc32)cc1` gave CF NFkB block 69.2*, KKLEB cytotox -6.5, TWEAK Fn14 block 59.1*, TROY NFkB inh 49.1 and CF NFkB conf 86.4*.
CC(C)OC(=O)c1cc(C(=O)c2cc(Br)ccc2O)coc1=N was read as CF NFkB block -5.1, KKLEB cytotox 5.8, LGR2 inh 0.9, EWS-Fli block 9.8, TWEAK Fn14 block 22.0 and TROY NFkB inh 17.3.
For CO[C@@H]1CN(C)C(=O)c2cc(NC(=O)c3cc(C)on3)ccc2OC[C@H](C)NC[C@H]1C the results were LGR2 inh -2.8 and EWS-Fli block -8.3.
For CC(C)CC#Cc1ccc2c(c1)O[C@@H](CN(C)C)[C@H](C)CN([C@@H](C)CO)S2(=O)=O the results were LGR2 inh 0.8 and EWS-Fli block 15.0.
COc1cc2c(Cc3ccccc3)cncc2cc1O was read as CF NFkB block 52.8*, KKLEB cytotox 3.0, LGR2 inh inconclusive, EWS-Fli block -8.5, TWEAK Fn14 block 43.2, TROY NFkB inh 24.5 and CF NFkB conf 66.0*.
Cc1ccc(-c2ccc(CN3C(C(C)C)C(=O)N(Cc4cn(Cc5ccco5)nn4)CCS3(=O)=O)cc2)cc1 (stereo unspecified) was read as CF NFkB block 68.7*, KKLEB cytotox -20.1, LGR2 inh 11.8, EWS-Fli block 1.5, TWEAK Fn14 block 25.8, TROY NFkB inh 15.5 and CF NFkB conf 39.1.
Screening Cc1nc([N+](=O)[O-])c(Sc2nc3ccc([N+](=O)[O-])cc3[nH]2)n1Cc1ccccc1 returned CF NFkB block 70.3*, KKLEB cytotox -49.8, LGR2 inh 24.6, TWEAK Fn14 block 80.5*, TROY NFkB inh 34.2 and CF NFkB conf 54.7*.
Screening Cc1cccc(CNc2ncnc3ccc(-c4ccoc4)cc23)c1 returned CF NFkB block 70.3*, KKLEB cytotox -3.2, LGR2 inh 29.4, EWS-Fli block -4.4, TWEAK Fn14 block 94.3*, TROY NFkB inh 54.8* and CF NFkB conf 87.1*.
COc1cc2c(cc1NC(=O)CN1CCN(S(=O)(=O)c3ccccc3F)CC1)oc1ccccc12 was read as CF NFkB block 55.1*, KKLEB cytotox -40.2, TWEAK Fn14 block -36.2, TROY NFkB inh 2.0 and CF NFkB conf 41.4*.
`Cc1c(C#N)c(O)n(C)c(=O)c1N=Nc1ccc(S(N)(=O)=O)cc1` gave CF NFkB block -64.6, KKLEB cytotox 0.8, LGR2 inh -16.6, EWS-Fli block -37.4, TWEAK Fn14 block -35.9 and TROY NFkB inh -30.9.
For C[C@H](CO)N1C[C@H](C)[C@@H](CN(C)Cc2ccccc2)Oc2ccc(NC(=O)Cc3cn(C)c4ccccc34)cc2C1=O the results were LGR2 inh 8.0 and EWS-Fli block 6.3.
O=[N+]([O-])C1C(c2ccccc2)C12c1ccccc1-c1ccccc12 (stereo unspecified) was read as CF NFkB block 67.9*, KKLEB cytotox -32.1, TWEAK Fn14 block 57.1*, TROY NFkB inh -1.2 and CF NFkB conf 46.3*.
For Brc1ccc2ncnc(NCc3ccccc3)c2c1 the results were CF NFkB block 74.9*, KKLEB cytotox -38.0, TWEAK Fn14 block 81.8*, TROY NFkB inh 54.2* and CF NFkB conf 81.0*.
Screening Cc1ccc(C(=O)Nc2cccc(C(F)(F)F)c2)cc1NC(=O)c1nccnc1N returned CF NFkB block 59.2*!, KKLEB cytotox -44.5, LGR2 inh -2.9, EWS-Fli block 16.0, TWEAK Fn14 block -85.1, TROY NFkB inh -12.4 and CF NFkB conf 78.1*.
`O=[N+]([O-])c1ccc2ncnc(N3CCN(Cc4ccc5c(c4)OCO5)CC3)c2c1` gave CF NFkB block 68.5*, KKLEB cytotox 10.4, LGR2 inh 27.7, EWS-Fli block 0.3, TWEAK Fn14 block 78.4*, TROY NFkB inh 45.9 and CF NFkB conf 84.8*.
Cc1ccc(C(=O)c2cnc3ccccc3c2-c2ccccc2)cc1 was read as CF NFkB block 70.4*, KKLEB cytotox -17.1, TWEAK Fn14 block 32.5, TROY NFkB inh 31.4 and CF NFkB conf 37.7.
CC(=O)c1cccc(NC(=O)COC(=O)c2ccc(S(C)(=O)=O)c([N+](=O)[O-])c2)c1 was read as CF NFkB block 62.6*, KKLEB cytotox -0.9, LGR2 inh 36.3, EWS-Fli block 9.6, TWEAK Fn14 block 64.1*, TROY NFkB inh 44.8 and CF NFkB conf 43.2*.
Screening COc1ccccc1C(=O)Nc1ccccc1SC(=O)c1ccccc1OC returned CF NFkB block 51.3*, KKLEB cytotox 2.1, LGR2 inh -108.3, EWS-Fli block 5.6, TWEAK Fn14 block 46.5, TROY NFkB inh 50.2* and CF NFkB conf 39.3.
For Cc1ccsc1CN(C)c1ncnc2ccc(-c3ccoc3)cc12 the results were CF NFkB block 83.6*, KKLEB cytotox -15.7, LGR2 inh 6.9, EWS-Fli block 0.4, TWEAK Fn14 block 68.3*, TROY NFkB inh 29.6 and CF NFkB conf 96.7*.
C[C@@H]1CN([C@H](C)CO)C(=O)c2cc(-c3ccncc3)cnc2O[C@H]1CN(C)C(=O)c1cccc(F)c1 was read as LGR2 inh 11.0 and EWS-Fli block -1.7.
Screening COc1cc(-c2cc(C(=O)Nc3ccccc3N3CCOCC3)c3ccccc3n2)cc(OC)c1OC returned CF NFkB block 1.8, KKLEB cytotox 0.0, LGR2 inh 18.0, EWS-Fli block 6.8, TWEAK Fn14 block 24.7 and TROY NFkB inh 22.6.
COc1ccc(S(=O)(=O)c2ccc(OC)cc2)cc1 was read as CF NFkB block -9.8, KKLEB cytotox 3.7, TWEAK Fn14 block 0.9 and TROY NFkB inh -10.6.
CC12CCC(=O)C=C1CCC1C2C(O)CC2(C)C1CCC2(O)C(=O)COC(=O)CCC1CCCC1 (stereo unspecified) was read as CF NFkB block 52.8*, KKLEB cytotox 10.4, TWEAK Fn14 block -1.2, TROY NFkB inh 7.8 and CF NFkB conf 9.2.
CC(=O)N[C@@H]1CC[C@H](CC(=O)NCc2ccc(Cl)cc2)O[C@H]1CO was read as LGR2 inh 0.9 and EWS-Fli block -2.7.
Screening CCCC#Cc1ccc2c(c1)O[C@H](CN(C)CCC)[C@H](C)CN([C@@H](C)CO)S2(=O)=O returned LGR2 inh 2.3 and EWS-Fli block 1.2.
